Experimental findings from PubChem BioAssay (EPA / NIEHS) are described below.

The term AC50 denotes the concentration at which the activity in the assay is half-maximal.

Active and inactive are the calls of the source. Rule for the calls: active = hit-call score of the fitted dose curve at least 0.9, where 1 is the maximum; inactive = score below 0.9.

Experiment [1] in a line: ATG_E_Box_CIS: Attagene CIS-FACTORIAL HepG2 Assay for human Enhancer Box (E-box) (AID 2282936). The conditions noted are these: HepG2 E-box cis-reporter transcription, actives raise or lower the signal. The procedure, abridged:
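Fluorescent reporter fragments separated by capillary electrophoresis gave the signal; mRNA came from HepG2 cells transfected with cis-element reporters and treated 24 h. Curves fitted bidirectionally relative to DMSO controls.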

A short description of experiment [2]: ATG_M_61_CIS: Attagene CIS-FACTORIAL HepG2 Assay for M61 Transcription Factor (Internal Marker) (AID 2282937). The conditions noted are these: HepG2 Attagene CIS-FACTORIAL M61 internal marker reporter; actives raise or lower the signal. The procedure, abridged: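 Readout: fluorescent reporter mRNA fragments resolved by capillary electrophoresis after RT-PCR. Transiently transfected human HepG2 cells carried MRTU constructs reporting endogenous TF activity; 24 h chemical exposure; gain or loss of signal fitted relative to DMSO.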

A short description of experiment [3]: ATG_EGR_CIS: Attagene CIS-FACTORIAL HepG2 Assay for human Early Growth Response 1 (EGR1) (AID 2282938). Particulars: HepG2 Attagene CIS-FACTORIAL EGR reporter mRNA; actives raise or lower the signal. The procedure, abridged: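 Read-out: fluorescent reporter-mRNA fragments resolved by capillary electrophoresis after RT-PCR, 24 h post-dose in transiently transfected HepG2. Endogenous transcription-factor activity reported via cis-element-regulated reporter units; gain or loss fitted relative to DMSO.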

Experiment [4] can be described thus: ATG_M_19_CIS: Attagene CIS-FACTORIAL HepG2 Assay for M19 Transcription Factor (Internal Marker) (AID 2282939). The conditions noted are these: HepG2 Attagene CIS-FACTORIAL M19 internal marker reporter; actives raise or lower the signal. The procedure, abridged:
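In this multiplexed cell assay, transiently transfected HepG2 reporter units report endogenous transcription-factor activity; after 24 hours of treatment, labelled reporter cDNA fragments are quantified by capillary electrophoresis and fitted bidirectionally against DMSO.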

The nature of experiment [5]: ATG_Ets_CIS: Attagene CIS-FACTORIAL HepG2 Assay for human Erythroblast Transformation Specific (ETS) (AID 2282941). Particulars: HepG2 ETS cis-reporter transcription, actives raise or lower the signal. The procedure, abridged:
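Bidirectional fit versus DMSO of reporter mRNA signal, detected by RT-PCR and capillary electrophoresis in HepG2 cells transiently transfected with cis-element reporters and dosed 24 h.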

Experiment [6] deals with Hepatocyte nuclear factor 3-beta (Homo sapiens) (UniProt Q9Y261). Nature of the experiment: ATG_FoxA2_CIS: Attagene CIS-FACTORIAL HepG2 Assay for human Forkhead box A2 (FOXA2) (AID 2282942). Particulars: HepG2 cis-reporter transcription factor activity, 24 h; actives raise or lower the signal. The procedure, abridged: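 Readout: fluorescent reporter transcripts resolved by capillary electrophoresis after RT-PCR. Transiently transfected HepG2, 24 h compound exposure, endogenous TF activity at cis promoter elements. Gain or loss of signal fitted relative to DMSO.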
Hepatocyte nuclear factor 3-beta (Homo sapiens), sequence (Q9Y261 whole entry, looked up): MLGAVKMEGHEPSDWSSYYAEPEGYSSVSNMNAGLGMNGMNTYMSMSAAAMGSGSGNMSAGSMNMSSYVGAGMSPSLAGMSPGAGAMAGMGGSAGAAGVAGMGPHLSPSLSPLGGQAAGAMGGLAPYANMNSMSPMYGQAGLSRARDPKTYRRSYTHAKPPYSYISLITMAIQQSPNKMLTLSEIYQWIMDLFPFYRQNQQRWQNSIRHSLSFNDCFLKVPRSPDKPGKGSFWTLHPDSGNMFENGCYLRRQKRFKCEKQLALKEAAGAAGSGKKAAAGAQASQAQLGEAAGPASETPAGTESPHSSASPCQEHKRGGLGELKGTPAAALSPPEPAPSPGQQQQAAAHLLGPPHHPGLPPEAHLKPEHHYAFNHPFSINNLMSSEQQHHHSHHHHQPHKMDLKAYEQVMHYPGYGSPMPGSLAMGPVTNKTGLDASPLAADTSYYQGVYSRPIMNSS

Experiment [7] is described as follows: ATG_FoxO_CIS: Attagene CIS-FACTORIAL HepG2 Assay for human Forkhead box O (FoxO) (AID 2282943). The conditions noted are these: HepG2 Attagene cis-reporter, FoxO element, mRNA; actives raise or lower the signal. An outline of the steps: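 HepG2, transient MRTU transfection (cis element, endogenous TFs). Dose 24 h. TriZol RNA → oligo(dT) RT → PCR → 6-FAM primer extension → HpaI cut → CE. Gain/loss vs DMSO.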

The nature of experiment [8]: ATG_GATA_CIS: Attagene CIS-FACTORIAL HepG2 Assay for human GATA Binding Protein (AID 2282944). Particulars: HepG2 GATA cis-element reporter, Attagene multiplex mRNA; actives raise or lower the signal. The procedure, abridged: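 Measures endogenous transcription factor-driven reporter mRNA in HepG2 cells transiently carrying cis-regulated constructs. 24 h dosing; RNA via oligo(dT) reverse transcription, PCR, HpaI digestion, capillary electrophoresis; fitted relative to DMSO.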

The nature of experiment [9]: ATG_GLI_CIS: Attagene CIS-FACTORIAL HepG2 Assay for human Zinc Finger Protein GLI1 (AID 2282945). The conditions noted are these: HepG2, Attagene cis-factorial reporter mRNA, GLI element; actives raise or lower the signal. The procedure, abridged:
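Bidirectional curve fits relative to DMSO, using reporter mRNA levels from RT-PCR plus capillary electrophoresis. Cells were HepG2 transiently carrying cis-regulated reporter constructs, harvested 24 h after dosing.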

Experiment [10] can be described thus: ATG_ISRE_CIS: Attagene CIS-FACTORIAL HepG2 Assay for human Interferon Regulatory Factor 1 (IRF1) binding to an Interferon-Stimulated Response Element (ISRE) (AID 2282948). The conditions noted are these: HepG2 ISRE cis-reporter (Attagene), mRNA transcription readout; actives raise or lower the signal. An outline of the steps: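 Uses HepG2 liver cells transfected with cis-regulated reporters and measures mRNA 24 h post-dosing through RT-PCR, primer-extension labelling and capillary electrophoresis, with DMSO as negative control.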

Experiment [11] is described as follows: ATG_M_32_CIS: Attagene CIS-FACTORIAL HepG2 Assay for M32 Transcription Factor (Internal Marker) (AID 2282949).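 Note: background control marker of the multiplexed CIS panel rather than a real target.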 The conditions noted are these: HepG2 Attagene cis-factorial M32 reporter, mRNA; actives raise or lower the signal. An outline of the steps: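 Using DMSO as baseline, bidirectional curve fits were applied to reporter mRNA signals. These came from transiently transfected HepG2 cells exposed for 24 h, with RNA analysed by RT-PCR, FAM primer extension, HpaI digestion and CE.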

The nature of experiment [12]: ATG_M_06_CIS: Attagene CIS-FACTORIAL HepG2 Assay for M06 Transcription Factor (Internal Marker) (AID 2282950). Particulars: HepG2 Attagene CIS-FACTORIAL M06 internal marker reporter; actives raise or lower the signal. The procedure, abridged: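 One of many multiplexed endpoints: HepG2 reporter mRNA after 24 h dosing, detected by RT-PCR and capillary electrophoresis fluorescence; gain or loss of signal analysed against DMSO.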

For experiment [13], the target named is Hepatocyte nuclear factor 6 (Homo sapiens) (UniProt Q9UBC0). Nature of the experiment: ATG_HNF6_CIS: Attagene CIS-FACTORIAL HepG2 Assay for human Hepatocyte Nuclear Factor 6 (HNF6) (AID 2282952). Particulars: HepG2 Attagene cis-factorial HNF6 reporter transcription; actives raise or lower the signal. The procedure, abridged: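 Endogenous transcription factor activity in human HepG2 liver cells was captured through cis-regulated reporter constructs. After 24 h treatment, reporter mRNA was measured by RT-PCR with capillary electrophoresis, and activity was fitted in both directions relative to DMSO.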
Hepatocyte nuclear factor 6 (Homo sapiens), sequence (Q9UBC0 whole entry, looked up): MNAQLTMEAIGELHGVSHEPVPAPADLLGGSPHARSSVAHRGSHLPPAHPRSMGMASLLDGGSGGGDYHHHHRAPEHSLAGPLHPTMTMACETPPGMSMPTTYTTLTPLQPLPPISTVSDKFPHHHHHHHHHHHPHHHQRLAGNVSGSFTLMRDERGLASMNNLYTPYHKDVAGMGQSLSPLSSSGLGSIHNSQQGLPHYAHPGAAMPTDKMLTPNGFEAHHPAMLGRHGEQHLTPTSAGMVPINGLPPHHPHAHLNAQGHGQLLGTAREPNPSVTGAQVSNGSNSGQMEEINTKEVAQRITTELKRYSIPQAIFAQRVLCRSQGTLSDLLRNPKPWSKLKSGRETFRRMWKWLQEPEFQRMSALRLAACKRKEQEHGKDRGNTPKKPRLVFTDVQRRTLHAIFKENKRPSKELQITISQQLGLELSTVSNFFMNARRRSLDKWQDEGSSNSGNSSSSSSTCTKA

The nature of experiment [14]: ATG_MRE_CIS: Attagene CIS-FACTORIAL HepG2 Assay for human Metal Responsive Element (MRE) (AID 2282954). The conditions noted are these: HepG2 MRE cis-reporter transcription, Attagene multiplex; actives raise or lower the signal. An outline of the steps: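 Multiplexed cis-reporter assay in human HepG2 liver cells, 24 h incubation with test chemical. Reporter transcripts measured by RT-PCR and capillary electrophoresis; values from bidirectional curve fitting versus DMSO.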

Experiment [15] is described as follows: ATG_GRE_CIS: Attagene CIS-FACTORIAL HepG2 Assay for human Glucocorticoid Response Elements (GRE) (AID 2282947). Particulars: HepG2 GRE cis-reporter, Attagene multiplex mRNA; actives raise or lower the signal. An outline of the steps:
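Multiplexed cis-reporter mRNA induction, HepG2, 24 h post-dose. RT-PCR, FAM-labelled, HpaI-digested amplicons by CE. Bidirectional fit vs DMSO.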

Experiment [16] deals with Hypoxia-inducible factor 1-alpha (Homo sapiens) (UniProt Q16665). Nature of the experiment: ATG_HIF1a_CIS: Attagene CIS-FACTORIAL HepG2 Assay for human Hypoxia Inducible Factor 1 (HIF1A) (AID 2282951). The conditions noted are these: HepG2 Attagene cis-factorial HIF1a reporter transcription; actives raise or lower the signal. An outline of the steps:
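RT-PCR/capillary electrophoresis fluorescence readout of reporter transcripts from endogenous-TF-driven cis elements in transfected HepG2 cells, 24 h exposure; activity fitted in both directions against DMSO controls.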

The target in experiment [17] is Heat shock factor protein 1 (Homo sapiens) (UniProt Q00613). Nature of the experiment: ATG_HSE_CIS: Attagene CIS-FACTORIAL HepG2 Assay for human Heat Shock Transcription Factor 1 (HSE) (AID 2282953). Particulars: HepG2 HSE cis-reporter, Attagene RNA transcription; actives raise or lower the signal. The procedure, abridged: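 Using HepG2 with transfected cis-driven reporter constructs, compound effects on endogenous factor activity are scored as reporter mRNA change at 24 h. Detection: RT-PCR, HpaI digestion, capillary electrophoresis; bidirectional fitting to DMSO.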
Heat shock factor protein 1 (Homo sapiens), sequence (Q00613 whole entry, looked up): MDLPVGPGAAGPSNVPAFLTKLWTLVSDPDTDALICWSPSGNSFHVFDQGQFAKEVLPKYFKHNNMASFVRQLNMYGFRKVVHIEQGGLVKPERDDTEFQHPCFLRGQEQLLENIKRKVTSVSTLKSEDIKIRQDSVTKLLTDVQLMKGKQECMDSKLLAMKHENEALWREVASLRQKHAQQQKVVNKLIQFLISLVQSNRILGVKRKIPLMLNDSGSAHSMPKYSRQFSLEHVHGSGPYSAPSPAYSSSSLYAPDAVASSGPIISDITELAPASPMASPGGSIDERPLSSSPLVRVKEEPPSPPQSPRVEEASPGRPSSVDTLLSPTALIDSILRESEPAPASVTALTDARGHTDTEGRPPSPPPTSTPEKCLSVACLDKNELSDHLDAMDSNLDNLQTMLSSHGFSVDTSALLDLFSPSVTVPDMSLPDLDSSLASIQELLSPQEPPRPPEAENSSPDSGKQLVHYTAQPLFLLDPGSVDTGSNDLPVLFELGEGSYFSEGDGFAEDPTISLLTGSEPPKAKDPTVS

A short description of experiment [18]: ATG_PBREM_CIS: Attagene CIS-FACTORIAL HepG2 Assay for human Phenobarbital-responsive Enhancer Module (PBREM) (AID 2282955). Particulars: HepG2 PBREM cis-reporter, Attagene multiplexed transcription; actives raise or lower the signal. The procedure, abridged: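 Reporter mRNA read by RT-PCR, 6-FAM primer extension, HpaI digestion and capillary electrophoresis. Transfected HepG2 cells, 24 h compound exposure. Gain or loss of signal fitted bidirectionally relative to DMSO baseline.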

Experiment [19] addresses Bile acid receptor (Homo sapiens) (UniProt Q96RI1). Nature of the experiment: ATG_IR1_CIS: Attagene CIS-FACTORIAL HepG2 Assay for human Nuclear Receptor Subfamily 1 Group H Member 4 (NR1H4), IR1 submotif (AID 2282946). Particulars: IR1 reporter transcription, actives raise or lower the signal. The procedure, abridged: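 HepG2 cells transiently transfected with multiplexed cis-element reporter units read endogenous transcription factor activity. After 24 h compound exposure, reporter mRNA was quantified by RT-PCR, fluorescent labelling, HpaI digestion and capillary electrophoresis; bidirectional fitting versus DMSO baseline.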

Hypoxia-inducible factor 1-alpha (Homo sapiens), sequence (Q16665 whole entry, looked up): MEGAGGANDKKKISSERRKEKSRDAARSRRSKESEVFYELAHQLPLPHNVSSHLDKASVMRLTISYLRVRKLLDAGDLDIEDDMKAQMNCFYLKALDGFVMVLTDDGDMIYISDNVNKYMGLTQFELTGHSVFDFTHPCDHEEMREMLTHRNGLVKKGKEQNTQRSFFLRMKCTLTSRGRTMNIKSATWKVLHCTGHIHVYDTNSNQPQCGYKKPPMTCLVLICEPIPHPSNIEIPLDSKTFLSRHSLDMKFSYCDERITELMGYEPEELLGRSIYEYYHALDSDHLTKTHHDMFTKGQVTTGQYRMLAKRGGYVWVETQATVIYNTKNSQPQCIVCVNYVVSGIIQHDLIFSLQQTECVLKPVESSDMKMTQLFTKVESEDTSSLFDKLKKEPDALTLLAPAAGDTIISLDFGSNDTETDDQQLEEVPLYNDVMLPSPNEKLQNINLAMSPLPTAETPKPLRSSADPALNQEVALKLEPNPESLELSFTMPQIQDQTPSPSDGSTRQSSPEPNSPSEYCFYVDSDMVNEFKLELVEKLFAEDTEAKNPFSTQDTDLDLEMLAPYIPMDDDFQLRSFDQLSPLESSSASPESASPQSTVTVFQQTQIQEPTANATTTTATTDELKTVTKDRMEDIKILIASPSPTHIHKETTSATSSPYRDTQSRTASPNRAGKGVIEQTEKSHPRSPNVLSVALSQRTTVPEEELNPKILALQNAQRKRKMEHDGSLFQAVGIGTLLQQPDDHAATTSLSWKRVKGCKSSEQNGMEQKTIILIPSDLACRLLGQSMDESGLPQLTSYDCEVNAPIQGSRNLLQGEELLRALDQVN
Bile acid receptor (Homo sapiens), sequence (Q96RI1 whole entry, looked up): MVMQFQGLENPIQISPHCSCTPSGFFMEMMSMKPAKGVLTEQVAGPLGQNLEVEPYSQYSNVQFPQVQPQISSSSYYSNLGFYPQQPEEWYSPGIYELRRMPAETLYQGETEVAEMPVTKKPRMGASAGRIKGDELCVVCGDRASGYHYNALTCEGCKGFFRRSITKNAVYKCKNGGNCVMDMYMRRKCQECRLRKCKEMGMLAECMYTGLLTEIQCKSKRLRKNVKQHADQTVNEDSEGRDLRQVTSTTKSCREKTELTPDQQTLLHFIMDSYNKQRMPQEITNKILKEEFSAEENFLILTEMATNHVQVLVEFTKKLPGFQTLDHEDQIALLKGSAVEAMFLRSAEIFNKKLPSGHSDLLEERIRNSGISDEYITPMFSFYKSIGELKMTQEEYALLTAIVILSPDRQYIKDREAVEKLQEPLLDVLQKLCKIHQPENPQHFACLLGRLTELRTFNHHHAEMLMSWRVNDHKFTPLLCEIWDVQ

Consider `CC(C)NCC(O)c1ccc(O)c(O)c1` (stereo unspecified), for which the outcome in [1], in experiment [2], in experiment [3], in experiment [4], in experiment [5] and in experiment [6] was inactive. Moreover, the result in experiment [7], in experiment [8], in experiment [9], in experiment [10], in [11] and in [12] was inactive. In addition, the result in experiment [13] and in [14] was inactive.

On to `N[C@@H](Cc1c[nH]c2ccccc12)C(=O)O`, for which the outcome in [1], in [2], in experiment [3], in experiment [4], in experiment [5] and in experiment [6] was inactive. In addition, the compound was classed as inactive in experiment [7], in [8], in experiment [15], in [10], in experiment [11] and in experiment [12]. Also, the outcome in experiment [13], in experiment [17] and in experiment [14] was inactive. Further, in experiment [16], the concentration at half-maximal activity (AC50) was 27.3 µM (active).

As to `COC(=O)[C@H]1[C@H]2C[C@@H]3c4[nH]c5cc(OC)ccc5c4CCN3C[C@H]2C[C@@H](OC(=O)c2cc(OC)c(OC)c(OC)c2)[C@@H]1OC`, the values for the half-maximal activity concentration (AC50) in experiment [1], in experiment [3] and in experiment [14] were 51.6 µM (active), 8.83 µM (active) and 3.49 µM (active), respectively. Besides, the call in [2], in [4], in experiment [5], in experiment [6], in experiment [7] and in experiment [8] was inactive. The compound was called inactive in [9], in experiment [10], in experiment [11], in experiment [12], in experiment [13] and in experiment [17].

`O=C1O[C@H]([C@H](O)CO)C(O)=C1O`: the outcome in experiment [1], in experiment [2], in experiment [3], in [4], in experiment [5] and in [6] was inactive. Moreover, the compound was classed as inactive in [7], in experiment [8], in experiment [15], in experiment [10], in experiment [11] and in experiment [12]. Further, the compound was classed as inactive in experiment [16], in [13], in experiment [17], in [14] and in experiment [18].

Take `O=C(O)c1cccnc1`: the result in [1], in experiment [2], in experiment [3], in experiment [4], in experiment [5] and in [7] was inactive. Further, the call in [8], in experiment [19], in experiment [10], in [11], in [12] and in [16] was inactive. In addition, the compound was called inactive in experiment [17], in [14] and in experiment [18].

Regarding `CN(C)CCCN1c2ccccc2Sc2ccc(Cl)cc21`, the outcome in experiment [1], in experiment [2], in experiment [4], in experiment [5], in experiment [6] and in experiment [7] was inactive. For the same compound, the result in experiment [8], in experiment [19], in [10], in experiment [11], in experiment [12] and in experiment [18] was inactive. Moreover, the half-maximal activity concentration (AC50) is 13.2 µM (active) in experiment [3], 20.8 µM (active) in experiment [13] and 15.5 µM (active) in experiment [14].

For the compound `NCCOCCOCCN`, the outcome in [1], in experiment [2], in experiment [3], in experiment [4], in experiment [5] and in experiment [6] was inactive. Besides, the result in experiment [7], in experiment [8], in [15], in experiment [10], in [11] and in experiment [12] was inactive. Besides, the call in experiment [16], in experiment [13], in experiment [17], in experiment [14] and in experiment [18] was inactive.

`CN(C)C(=O)NC1(c2ccccc2)CCN(CC[C@@]2(c3ccc(F)c(F)c3)CN(C(=O)c3ccccc3)CCO2)CC1`: the AC50 in [1] is 162 µM (active); in experiment [16], 47.9 µM (active); in experiment [14], 57.9 µM (active). Further, the compound was called inactive in [2], in experiment [3], in [4], in experiment [5], in experiment [6] and in [7]. Moreover, the outcome in [8], in experiment [19], in experiment [15], in [10], in [11] and in experiment [12] was inactive. Besides, the call in experiment [13] and in experiment [17] was inactive.
